Experimental data: PubChem BioAssay AID540308 (The Scripps Research Institute Molecular Screening Center, 2011)
About 3,500 (0.97%) of roughly 360,000 compounds were called active.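 Rule for the calls: active = activation above a per-plate cutoff, the mean activation of sample wells on that plate plus 3 SD (cut at about 8% in these data); inactive = the rest.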 The sample as a whole holds a higher share of actives than the screen did.

What follows are molecules tested against Melanocortin receptor 4 (Homo sapiens) (UniProt P32245) (assay: activators of MC4R beta-arrestin recruitment – cell-based, luminescence, agonist arm of biased-ligand search, primary screen (AID 540308)). Conditions: U2OS MC4R beta-arrestin complementation, at 8.9 µM, stronger effect = higher value, percent of melanotan II response, DMSO zero.
Melanocortin receptor 4 (Homo sapiens), sequence (P32245 whole entry, looked up): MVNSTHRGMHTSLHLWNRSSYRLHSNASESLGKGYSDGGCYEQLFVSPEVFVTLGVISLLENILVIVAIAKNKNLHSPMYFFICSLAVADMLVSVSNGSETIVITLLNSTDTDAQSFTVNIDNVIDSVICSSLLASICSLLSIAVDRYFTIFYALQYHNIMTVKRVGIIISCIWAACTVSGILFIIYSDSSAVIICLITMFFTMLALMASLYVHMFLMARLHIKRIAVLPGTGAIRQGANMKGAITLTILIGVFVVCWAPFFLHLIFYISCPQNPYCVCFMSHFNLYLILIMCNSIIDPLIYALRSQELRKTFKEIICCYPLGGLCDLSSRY

| SMILES | activation |
| --- | --- |
| Cc1cc(C)cc(C(=O)OCC(=O)NCCNC(=O)COC(=O)c2cc(C)cc(C)c2)c1 | 12% (active) |
| O=C(CSc1nc2cccc(F)c2c(=O)n1-c1ccccc1)Nc1ccc2c(c1)CCC2 | 1.04% (inactive) |
| COc1ccc(C(=O)n2nc(-c3ccc(Cl)cc3)nc2N)cc1OC | 0.74% (inactive) |
| CCN(CC)C(=O)C1CCCN(Cc2cccc(Cl)c2)C1 (stereo not given) | -1.07% (inactive) |
| CCC(=O)N1CCC(C)(C(=O)Nc2cc(OC)c(OC)c(OC)c2)C1 (stereo not given) | -0.53% (inactive) |
| CCCNC(=O)c1cc(C2CCCN(C(=O)c3ccc4c(c3)CCO4)C2)on1 (stereo not given) | -0.64% (inactive) |
| COc1ccc(OCc2cc(C(=O)NCC3(C)COC3)no2)c(Cl)c1 | -0.53% (inactive) |
| CC(OC(=O)c1cccc(S(=O)(=O)N2CCOCC2)c1)C(=O)NCC1CCCCC1 (stereo not given) | 0.27% (inactive) |
| COc1ccc(S(=O)(=O)NC(=O)C2(C)CCN2C(=O)c2ccccc2CCc2ccccc2)cc1 (stereo not given) | -2.22% (inactive) |
| COCCNc1ncnc2c1ncn2[C@H]1CN(Cc2ccc(OC)cc2)C[C@@H](CO)O1 | 0% (inactive) |
| Cc1nc(C(F)(F)F)ccc1C(=O)N1CCC1(C)C(=O)NS(=O)(=O)c1ccc(F)cc1F (stereo not given) | 1.24% (inactive) |
| Cc1nc2c(OCc3ccc(Cl)cc3)cccn2c1N(C)Cc1cccs1 | -2.75% (inactive) |
| N/C(=N\OC(=O)Cc1ccccc1[N+](=O)[O-])c1ccc(Br)cc1 | -1.47% (inactive) |
| COc1ccc(NC(=O)C2(C)Cc3c(-c4ccc(C(N)=O)cc4)ccnc3O2)cc1 (stereo not given) | 0.47% (inactive) |
| CC1(C(=O)Nc2cccc(Oc3ccccc3)c2)CCN1Cc1ccccc1Cl (stereo not given) | -1.51% (inactive) |
| O=C(NCc1cccnc1)c1ccc2nc([C@@H]3O[C@H](CO)[C@H](O)[C@H](O)[C@H]3O)[nH]c2c1 | -1.52% (inactive) |
| Oc1cccc2cc(-c3ccncc3)cnc12 | -1.87% (inactive) |
| CC1(C(=O)N/N=C/c2cc3c(cc2Br)OCO3)CC1(Br)Br (stereo not given) | -3.59% (inactive) |
| CCCc1cc(C(=O)Nc2ccc(Cl)cn2)cs1 | 3.75% (inactive) |
| O=C(Nc1sc2c(c1-c1nc3ccccc3[nH]1)CCCC2)C1CC1 | 14.1% (active) |
| CCc1nc2c(OCCC3CCCCC3)cccn2c1N(C)C(=O)c1ccco1 | 1.25% (inactive) |
| O=C(NCc1cccnc1)c1cccnc1Sc1ccc(Cl)cc1 | 1.65% (inactive) |
| CCOC(=O)c1c(-c2ccccc2)oc2cc(Br)c(O)c(C=O)c12 | 48% (active) |
| CC(=O)Nc1cc(-c2ccccc2N(C)C)cn2c(-c3ccc(F)c(Cl)c3)cnc12 | 25.4% (active) |
| COc1ccc(NC(=O)c2sc(=O)n(Cc3ccc(S(=O)(=O)N(C)C)cc3)c2C)cc1 | -1.44% (inactive) |
